What all share (test): NCI-60 one-dose screen, 48 h (100 = growth as untreated, 0 = no growth, -100 = all killed)
Assay [1] has as its system BT-549 breast. Particulars: 10 µM unless noted.
Assay [2] deals with MDA-MB-435 melanoma. Conditions: 10 µM unless noted.
Assay [3] concerns HCT-116 colon. Conditions: 10 µM unless noted.
Assay [4] deals with HCC-2998 colon. Conditions: 10 µM unless noted.
For assay [5], the system named is KM12 colon. Particulars: 10 µM unless noted.
Assay [6] concerns MCF7 breast. Conditions: 10 µM.
Assay [7] concerns SW-620 colon. Conditions: 10 µM unless noted.

Each structure is given as a SMILES string. About 83,000 compounds went through this panel and 20% of them were active in at least one assay; those are over-represented in the sample as a whole.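 Step 1: grow cells in 96-well plates. Step 2: add test compound at a single concentration. Step 3: incubate 48 h. Step 4: record percent growth.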 Unmarked numbers belong to inactive results. Active and inactive are the calls of the source. Rule for the calls: active = growth percent below 10; inactive = the rest.

As to `COC(=O)C1=C(C)NC(C)=C(C(=O)OC)C(N2C(=O)CCC2=O)C1` (stereo unspecified), the growth is 79.4% in assay [1]; 81.7% in assay [2]; 57.5% in assay [3]; 105% in assay [4]; 94.7% in assay [5].

Consider `COc1nc2c(c(=O)n1C)N=C1c3ccccc3C(=O)C1C(c1ccccc1)N2` (stereo unspecified), for which the growth is 81.1% in assay [1]; 88.2% in assay [6]; 89.9% in assay [3]; 106% in assay [4]; 79.3% in assay [5].

As to `COc1cc(C2C3=C(COC3=O)N(CCO)c3cc4c(cc32)CCC4)cc(OC)c1O` (stereo unspecified), the growth was -7.32% (active) in assay [1]; -26.8% (active) in assay [2]; 8.94% (active) in assay [3]; -22.4% (active) in assay [4]; -20.6% (active) in assay [5].

Regarding `O=C(Nc1ccc(Cl)cc1)c1cc2ccccc2cc1OP(=O)(O)O`, the growth in assay [1] was 11.7%; in assay [2], 15.8%; in assay [3], 10.8%; in assay [4], 47.9%; in assay [5], 56.2%.

Take `COc1ccc(Cn2cc(Cn3c(=O)c(-c4nc5ccccc5[nH]4)cc4ccccc43)nn2)c(OC)c1OC`: the growth in assay [1] was -12.2% (active); in assay [2] it was -79.6% (active); in assay [6], 17.1%; in assay [3], 5.1% (active); in assay [5] it was 4.44% (active).

For `O=C(Nc1ccc(Br)cc1F)c1cc(Cl)ccc1O`, the growth in assay [2] was -13.9% (active); in assay [7], 11.7%; in assay [6] it was 0.423% (active); in assay [3], -30.5% (active); in assay [4], 9.31% (active); in assay [5] it was -30.9% (active).

Consider `COc1ccc(/C=C/C(=O)c2ccc(Nc3nc(NCCO)nc(Nc4ccc(Cl)cc4)n3)cc2)cc1`, for which the growth was 65.4% in assay [2]; 91.1% in assay [7]; 12.9% in assay [6]; 19.8% in assay [3]; 57.2% in assay [4]; 41% in assay [5].

Regarding `O=C(Nc1ccc(I)cc1F)c1cc(Cl)ccc1O`, the growth in assay [2] is -2.93% (active); in assay [7], 8.71% (active); in assay [6] it was 1.52% (active); in assay [3], -29.5% (active); in assay [4], 17.6%; in assay [5] it was -10.9% (active).

Consider `O=C(CCN1C(=O)c2ccccc2C1=O)Nc1ccc(Cl)cc1`, for which the growth in assay [2] was 68.9%; in assay [7], 103%; in assay [6], 72.4%; in assay [3], 61.4%; in assay [4], 75.2%; in assay [5], 75%.

On to `O=C(Nc1ccc(F)cc1F)c1cc(Br)ccc1O`, for which the growth is 0.167% (active) in assay [2]; 13.1% in assay [7]; -1.09% (active) in assay [6]; 1.66% (active) in assay [3]; 13.5% in assay [4]; -0.56% (active) in assay [5].

For the compound `Brc1ccc(Oc2ccc(Nc3ncnc4onc(-c5ccccc5)c34)cc2)cc1`, the growth is 99.9% in assay [2]; 100% in assay [7]; 86.1% in assay [6]; 97.5% in assay [3]; 95.5% in assay [4]; 99.6% in assay [5].

Regarding `O=c1oc2ccc(I)cc2c(=O)n1-c1ccc(I)cc1F`, the growth was -4.7% (active) in assay [2]; 8.02% (active) in assay [7]; 2.88% (active) in assay [6]; 2.66% (active) in assay [3]; 21% in assay [4]; -10.7% (active) in assay [5].

Take `O=C(Nc1ccc(Br)cc1F)c1cc(F)ccc1O`: the growth in assay [2] was -1.29% (active); in assay [7], 10.2%; in assay [6] it was 3.43% (active); in assay [3] it was 2.34% (active); in assay [4] it was 17.8%; in assay [5], 0.627% (active).

`O=c1oc2ccc(Cl)cc2c(=O)n1-c1ccc(F)cc1F`: the growth in assay [2] was 3.09% (active); in assay [7], 15.6%; in assay [6], 5.09% (active); in assay [3], 7.6% (active); in assay [4], 34%; in assay [5] it was 5.64% (active).

In the case of `CC1=C(C(=O)OCC2CCN(C(=O)OC(C)(C)C)CC2)[C@H](c2cccc(Br)c2)C2=C(CC(C)(C)CC2=O)N1`, the growth was 24.9% in assay [2]; 28.2% in assay [7]; 13.8% in assay [6]; 17.7% in assay [3]; 49.2% in assay [4]; 25% in assay [5].

For `O=C(COc1cc(O)c2c(=O)cc(-c3ccccc3)oc2c1)Nc1ccccc1`, the growth is 95.3% in assay [2]; 87.5% in assay [7]; 85.3% in assay [6]; 57.4% in assay [3]; 99.7% in assay [4]; 86.5% in assay [5].

On to `O=C(CSc1ncccc1C(=O)O)Nc1ccc(Oc2ccccc2)cc1`, for which the growth in assay [2] was 105%; in assay [7], 91.9%; in assay [6], 91.5%; in assay [3] it was 96.9%; in assay [4], 102%; in assay [5], 110%.

Regarding `CC(C)Cn1c2c(c(=S)[nH]c1=O)CCC2`, the growth is 98.9% in assay [2]; 93.6% in assay [7]; 109% in assay [6]; 105% in assay [3]; 123% in assay [4]; 105% in assay [5].

For `COc1ccc(OC)c(N(CCN2C(=O)c3ccccc3C2=O)C(=O)CCl)c1`, the growth is 81.5% in assay [2]; 96.4% in assay [7]; 78.8% in assay [6]; 89% in assay [3]; 111% in assay [4]; -11.3% (active) in assay [5].

Take `O=C(Nc1ccc(F)cc1F)c1cc(I)ccc1O`: the growth in assay [2] is 5.35% (active); in assay [7], 14.5%; in assay [6] it was 5.52% (active); in assay [3], 6.45% (active); in assay [4], 24.4%; in assay [5], 6.2% (active).

For `CN(C)c1ccc(N=Cc2ccc(N3CCOCC3)cc2)cc1`, the growth in assay [2] was 74.1%; in assay [7], 44.2%; in assay [6], 39%; in assay [3] it was 67.6%; in assay [4], 54.2%; in assay [5], 59.5%.

(Values after PubChem BioAssay (NCI).)
